# Tgondii IFNg: T. gondii growth inhibition under IFN-gamma | hit rate 3.8% among 69,000 | Toxoplasma gondii growth in IFN-gamma-treated host cells; hits give low values | AID 1259416 | activity change, negative = inhibition, % (test concentration not listed); in the data active = activity change below about -70%, passing the limit was not always enough;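 also: host cells are HeLa cells infected with Toxoplasma gondii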
# Active calls of the source: *; ! = repeats disagree. Only a selection was taken, and hits are over-represented in it overall.
SMILES,Tgondii IFNg
COc1ccc(C(=O)N(c2ccc(F)cc2)C2(C(=O)NCc3ccccc3)CCN(C(C)=O)CC2)cc1,-5
CCN(C)C(=O)c1cnc(-c2noc3cc(N4CCCCC4)ccc23)s1,-44
CC1CCN(c2ncnc3c2cnn3CC(=O)Nc2ccc(Cl)cc2)CC1,-41
Cc1ccc2nc(CN3CCCC4(CNC(=O)O4)C3)[nH]c2c1 (configuration not stated),4
COc1ccc(-c2c(C)c3ccc(OCC(C)=O)cc3oc2=O)cc1,202
CCS(=O)(=O)N1CCC2(CC1)CC(COCC1CC1)N(C)C2 (configuration not stated),2
Cc1cnn(Cc2nc(-c3ccc(NC(=O)c4ccc(F)cc4)cc3)oc2C)c1,-82*
CN1CC2(CCCN(C(=O)C3(c4ccc(F)cc4)CC3)C2)OC1=O (configuration not stated),1
Cc1ccc(C)c(N2CCN(C(=O)CC3Nc4c5ccccc5nc(=S)n4C3=O)CC2)c1 (configuration not stated),5
COCC1(C(=O)NCc2cccnc2Oc2ccc(C)nc2)CCC1,-8
CCCNC(=O)c1nc2c(o1)CN(C(=O)CN(C)C)C2,-4
Cn1cc(NC(=O)CN2CCCCC2c2nc3ccc(F)cc3[nH]2)cn1 (configuration not stated),16
COc1ccc(CC(=O)NCCc2csc(-c3cccc(F)c3)n2)cc1OC,58
COCCOC(=O)C1=C(C)NC(C)=C(C(=O)OC/C=C/c2ccccc2)C1c1cccc([N+](=O)[O-])c1 (configuration not stated),-73*!
COc1cccc(CNc2ncc(-c3ccncc3)c(-c3cccs3)n2)c1,-52
N#CCCC1CCCCCCCCCCC1=O (configuration not stated),22
Cc1ccc(C)c(OC(C)C(=O)N(C)Cc2noc(C3CC3)n2)c1 (configuration not stated),-42
O=C1NCC2(CCCN(C(=O)Cc3ccc4c(c3)OCO4)C2)O1 (configuration not stated),-6
O=C(c1ccco1)N1CCCC2(CC(Oc3cccnc3)CO2)C1 (configuration not stated),-67
CN1CCN([C@H]2CN(C(=O)CCCc3ccccc3)C[C@@H]2O)CC1,-4
Cn1c2c(c(=O)n1C)CN(S(=O)(=O)c1ccccc1)CCC2,-75*
COc1cccc(NC(=O)Nc2ccc(-c3nc(-c4ccc(C)cc4)co3)cc2)c1,27
Cc1ccc2c(c1C)NC(=O)C2CC(=O)N1C[C@H]2C[C@H](O)[C@H](O)C[C@H]2C1 (some centres not stated),1
COC(=O)c1ccccc1NS(=O)(=O)c1cc2c3c(c1)CCN3C(=O)CC2,117
CO[C@@H]1[C@H](N(C)C(=O)c2ccccc2)C[C@H]2O[C@]1(C)n1c3ccccc3c3c4c(c5c6ccccc6n2c5c31)C(=O)NC4,-84*
SMILES,Tgondii IFNg
CCOc1cc(CCC(=O)Nc2n[nH]c(CC)n2)on1,39
CCCc1cc(CN(C)Cc2nc[nH]c2C)[nH]n1,-5
COc1ccc(S(=O)(=O)Nc2cncc(C(=O)Nc3ccc(F)cc3F)c2)cc1OC,35
CCc1cc(=O)[nH]c(NC2CCN(C(=O)N3c4ccccc4Sc4ccccc43)CC2)n1,-117*
Cc1cc(C)c(-c2cnc(-n3cnnc3)c(C)c2)c(C)c1,-78*
CC(C)CN1C(=O)CCc2cc(NC(=O)c3cc(F)ccc3Cl)ccc21,-40
COc1ccc(CNC(=O)c2c(O)c3ccccc3n(-c3ccccc3)c2=O)cc1,99
CCOCC1CN(Cc2cc(C)on2)Cc2nnn(CC3CC3)c21 (configuration not stated),37
Cc1ccc(C(=O)Nc2ccc(-c3nc(Cn4nc(C)c(C)c4C)c(C)o3)cc2)cc1,-88*
Cc1cccc(CCNc2cc(C)nc3ncnn23)c1,3
Cc1ccc(Cl)cc1NC(=O)CSc1nnc(-c2ccco2)c(-c2ccco2)n1,1
O=C(c1cccs1)N1N=C(c2ccc(Cl)cc2)CC1(O)C(F)(F)F (configuration not stated),-97*
C/C(=C\c1ccco1)CN1CCC(n2nc(C)cc2C)C1 (configuration not stated),-3
Cc1ccc(-c2coc(-c3ccc(NC(=O)Nc4ccccc4)cc3)n2)cc1,16
Cc1nnsc1C(=O)Nc1ccc(-n2nc(C(F)(F)F)cc2C(F)(F)F)cc1,-81*
Cc1nc(-c2ccccn2)nc(N(C)c2ccccc2)c1Cl,-101*
CC(NC(=O)C12CC3CC(C1)CC(n1cncn1)(C3)C2)C(=O)N(C)C (configuration not stated),0
CC(C)(C)c1ccc(C(O)CCCN2CCC(C(O)(c3ccccc3)c3ccccc3)CC2)cc1 (configuration not stated),-91*!
CN(Cc1cn[nH]c1-c1cccc(F)c1)CC1(CO)CC1,9
O=C(Nc1ccc(NS(=O)(=O)c2ccc(Oc3ccccc3)cc2)cc1)c1ccccc1,4
COc1ccc(-c2nc(C)ncc2C)cc1Cl,1
Cc1ccc2nc(C(=O)N3CCN(c4nnc(C(F)(F)F)s4)CC3)cn2c1,1
CC(C)CN1CCC(CNC(=O)c2ccc(-c3ccc4c(c3)OCO4)nc2)C1 (configuration not stated),1
COc1ccc(CNC(=O)CC2N=C3c4ccccc4N=C(SCc4ccc(F)cc4)N3C2=O)cc1 (configuration not stated),1
Cc1ccc2[nH]cc(-c3nc(C)cnc3C)c2c1,-33
SMILES,Tgondii IFNg
CN1CCN(c2ncccc2CNC(=O)COCC2CCCO2)CC1 (configuration not stated),-3
CNC(=O)[C@@H]1C[C@@H](N)CN1Cc1cnc(C(C)(C)C)nc1,-48
Cc1cc(C(=O)Nc2ccc3c(c2)C(=O)N(C)[C@H]2CC[C@H](CC(=O)NCc4ccc(-c5ccccc5)cc4)O[C@@H]2CO3)no1,-35
Cc1ccc(C(=O)N2CCc3c([nH]c4ccccc34)C2c2ccc(F)cc2)cc1 (configuration not stated),-19
C[C@H](CO)N1C[C@H](C)[C@@H](CN(C)C(=O)Nc2cccc(C(F)(F)F)c2)OCc2ccccc2-c2ccccc2C1=O,-36
CCc1oc2c(-n3cnnc3)cccc2c1C,-10
CCOc1ccc(S(=O)(=O)N2CCc3nc(-c4ccccc4)sc3C2)cc1,15
Cc1ccc(C)c(NC(=O)CC(=O)NCCN(C)S(C)(=O)=O)c1,0
O=C(O)c1cnc(=O)[nH]c1-c1ccncc1,-6
CC(=O)NC12CC3CC(C1)CC(C(=O)NC(C)CCc1ccc(F)cc1)(C3)C2 (configuration not stated),8
CCC(=O)Nc1c(C)ccc2nsnc12,8
CCN1c2cc(C)ccc2-n2cccc2C12CCN(C(=O)Nc1cccc(F)c1)CC2,-85*
O=C(O)c1ccc(-c2ccc(O)c(F)c2)cc1,42
Cc1oc(-c2ccccc2)nc1CNS(=O)(=O)c1ccc(F)cc1,-7
CN(C)C(=O)CC1CC2(CCN(c3ncccn3)CC2)c2ccccc21 (configuration not stated),-2
OCCC#Cc1ccc(C2NCCc3[nH]cnc32)cc1 (configuration not stated),-54
CC(C)Oc1ccc(NC(=O)c2cc(-c3cnc(-c4cccnc4)nc3)cn2C)cc1,-17
Cc1ccc(S(=O)(=O)Cc2nc(-c3ccc(C(=O)NCc4cccnc4)cc3)oc2C)cc1,-113*!
O=C(c1cc2cccnc2n(Cc2ccc(F)cc2)c1=O)N1CCN(c2ccc(F)cc2)CC1,-95*
CCN1CCOCC2(CCCN(C(=O)COC)C2)C1 (configuration not stated),-37
C=CCOCc1cncc2c1CCN(C(=O)c1ccncc1)C2,-14
CCN(CC)S(=O)(=O)c1ccc(S(=O)(=O)Nc2ccccc2-c2ccc(C)o2)cc1,-17
Cc1nc(C(C)C)nc(C)c1OCc1nc(-c2cccs2)no1,191

# Screens as filed in PubChem BioAssay.
